Assay outcomes: PubChem BioAssay, National Center for Advancing Translational Sciences (NCATS)
Menin MLL FP TR = inhibitors of human menin-MLL interaction, mutant MLL peptide. O00255. Menin + Texas Red MLL mutant peptide, fluorescence polarization. Potency, µM (titrated, usually from 61.6 µM), usual class: inhibitors. 270,000 tested, 0.23% active. AID 1768; active = well fitted inhibition curve with a large enough effect in the polarisation, with a control signal flat, not every such curve was filed as active; inconclusive = small, poorly fitted or top-dose-only effect, or effect the other way, or a change in a side signal; inactive = no such curve, though single readings can be large or run the other way; the % refers to the polarisation
Target sequence (O00255 whole entry, looked up): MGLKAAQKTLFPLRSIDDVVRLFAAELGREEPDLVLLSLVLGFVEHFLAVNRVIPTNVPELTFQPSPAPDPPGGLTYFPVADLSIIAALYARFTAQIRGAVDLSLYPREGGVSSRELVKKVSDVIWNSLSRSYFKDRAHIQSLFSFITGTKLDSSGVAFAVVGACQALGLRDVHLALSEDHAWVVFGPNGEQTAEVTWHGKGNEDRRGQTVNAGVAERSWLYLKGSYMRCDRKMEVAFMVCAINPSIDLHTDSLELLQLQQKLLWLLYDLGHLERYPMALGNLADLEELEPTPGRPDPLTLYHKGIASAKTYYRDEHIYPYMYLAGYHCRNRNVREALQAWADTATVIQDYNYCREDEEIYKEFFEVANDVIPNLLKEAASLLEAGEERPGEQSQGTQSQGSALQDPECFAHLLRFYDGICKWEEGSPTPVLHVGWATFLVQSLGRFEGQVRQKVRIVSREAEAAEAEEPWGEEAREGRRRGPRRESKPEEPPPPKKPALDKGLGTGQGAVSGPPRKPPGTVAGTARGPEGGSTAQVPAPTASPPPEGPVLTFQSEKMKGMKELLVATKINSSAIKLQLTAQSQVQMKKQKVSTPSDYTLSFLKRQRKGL
Menin-MLL FL inh = inhibitors of human menin-MLL interaction, wild-type MLL peptide; Fluorescence polarization, fluorescein-MLL peptide displacement from menin; 290,000 tested, under 10 active; FP activity change, % at 61.4 µM; active = well fitted curve in the direction sought with a large enough effect in the polarisation, not every such curve was filed as active; inconclusive = small, poorly fitted or top-dose-only effect, or effect the other way, or a change in a side signal; inactive = no such curve, though single readings can be large or run the other way; the % refers to the polarisation
TSG101-PTAP inh = blocks PTAP/TSG101 interaction to inhibit HIV-1 budding. AID 493005. Fluorescence polarization, FITC-PTAP peptide / Tsg101 binding. 340,000 tested, under 10 active. Potency, µM (highest dose often 115 µM), most hits filed as inhibitors; active = well fitted inhibition curve with a large enough effect in the main read-out, with a control signal flat, not every such curve was filed as active; inconclusive = small, poorly fitted or top-dose-only effect, or effect the other way, or a change in a side signal; inactive = no such curve, though single readings can be large or run the other way
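Steps: Tsg101 binding domain dispensed (10 uM final), compounds pinned in DMSO, FITC-labeled PTAP-motif peptide added (50 nM final); after 20 min binding at room temperature, polarization measured.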
Chronic BCR inh = inhibitors of chronic active B-cell receptor signaling; Potency, µM (titrated, usually from 46.1 µM), usual class: inhibitors; ABC-DLBCL IkBa-CBG/CBR reporter, luminescence ratio, 4 h; 340,000 tested, 0.05% active; AID 493014; active = well fitted inhibition curve with a large enough effect in the signal ratio, with a control signal flat, not every such curve was filed as active; inconclusive = small, poorly fitted or top-dose-only effect, or effect the other way, or a change in a side signal; the % refers to the signal ratio
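Concentration-response series (up to 46 uM) were applied to TMD8 dual-reporter cells for 4 h at 37C with doxycycline. Green/red ratio, after filter-overlap correction, defined %Activity; red signal alone was normalised to basal cells and zero luminescence.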
B2AR arrestin = beta2AR (human) beta-arrestin recruitment activity | beta-arrestin recruitment to beta2AR, cell-based reporter | Potency, µM (series often up to 46.1 µM), actives largely listed as activators | 330,000 tested, 0.02% active; note: nearly all actives have a fitted effect of over 65% in size
MLL CXXC-DNA inh = blocks binding of human MLL CXXC domain to DNA | 290,000 tested, 0.037% active | Potency, µM (series often up to 115 µM), usual class: inhibitors | MLL-CXXC / FITC-HOXA9 DNA fluorescence polarization | Q03164; active = well fitted inhibition curve with a large enough effect in the polarisation, with a control signal flat, not every such curve was filed as active; inconclusive = small, poorly fitted or top-dose-only effect, or effect the other way, or a change in a side signal; inactive = no such curve, though single readings can be large or run the other way; the % refers to the polarisation
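Steps: dispense CXXC domain solution (7 uM) → pin compounds or unlabeled HOX-A9 DNA control → 5 min ambient → add FLSN-HOX-A9 solution (50 nM) → spin → 30 min ambient → fluorescence polarization. Tris pH 7.5/NaCl/DTT/BSA buffer.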
MLL CXXC FP-Fl = MLL CXXC-DNA interaction inhibition, fluorescein FP; shares compounds with MLL CXXC-DNA inh; MLL CXXC-DNA binding, fluorescein FP; Potency, µM (series often up to 345 µM), most hits filed as inhibitors; 200 tested, 70% active; AID 624160; note: nearly all actives have a fitted effect of over 80% in size
MLL CXXC FP-TR = MLL CXXC-DNA interaction inhibition, Texas Red FP; AID 624161; MLL CXXC-DNA binding, Texas Red fluorescence polarization; shares compounds with MLL CXXC-DNA inh; Potency, µM (highest dose often 345 µM), most hits filed as inhibitors; 200 tested, 40% active; note: nearly all actives have a fitted effect of over 75% in size
MLL CXXC TRF = inhibitors of human MLL CXXC domain-DNA interaction, HTRF format | shares compounds with MLL CXXC-DNA inh | MLL CXXC-DNA binding, HTRF, biochemical | Potency, µM (titrated, usually from 172 µM), actives largely listed as inhibitors | 210 tested, 30% active | AID 624162; note: nearly all actives have a fitted effect of over 80% in size
Of the large screens only hits and unclear results are named; the others gave an inactive call (follow-up assays come after a bar, where shown). The full list was thinned out, with hits kept by preference. Unless noted, calls come from the whole dose curve; as a rule, active = well fitted curve in the direction sought with a large enough effect; inconclusive = small, poorly fitted or top-dose-only effect, or another doubt; inactive = no such curve, though single readings can be large; an effect the other way counts as inactive or inconclusive.

CN1C(=O)N(C)C(=O)C2(Cc3cc(NC(=O)c4ccc(F)cc4)ccc3N3CCCC32)C1=O (centres undefined)	none (no result: Menin MLL FP TR, Menin-MLL FL inh)
COc1ccc(/C=C2/C(=O)NC(=O)N(C3CCCCC3)C2=O)cc1CSc1ccccn1	Menin MLL FP TR inconclusive, MLL CXXC-DNA inh inconclusive (no result: TSG101-PTAP inh) | MLL CXXC FP-Fl 142µM | MLL CXXC FP-TR 142µM | MLL CXXC TRF 76.9µM
CCOP(=O)(OCC)O/C(=C/Cl)c1ccc(Cl)cc1Cl	Menin-MLL FL inh inconclusive, MLL CXXC-DNA inh 63.1µM (no result: TSG101-PTAP inh, Chronic BCR inh, B2AR arrestin) | MLL CXXC FP-Fl 159µM | MLL CXXC FP-TR inactive | MLL CXXC TRF inactive
COc1cccc2c1C(=O)c1c(O)c3c(c(O)c1C2=O)C[C@@](O)(C(=O)CO)C[C@@H]3O[C@H]1C[C@H](N)[C@H](OC2CCCCO2)[C@H](C)O1 (some centres undefined)	Menin MLL FP TR inconclusive, Menin-MLL FL inh inconclusive, MLL CXXC-DNA inh 63.1µM (no result: TSG101-PTAP inh, Chronic BCR inh, B2AR arrestin) | MLL CXXC FP-Fl 35.6µM | MLL CXXC FP-TR 44.8µM | MLL CXXC TRF inactive
CCC(CO)NC(=O)[C@@H]1C=C2c3cccc4[nH]cc(c34)C[C@H]2N(C)C1 (some centres undefined)	Menin-MLL FL inh inconclusive, MLL CXXC-DNA inh 35.5µM (no result: TSG101-PTAP inh, Chronic BCR inh, B2AR arrestin) | MLL CXXC FP-Fl 159µM | MLL CXXC FP-TR inconclusive | MLL CXXC TRF inactive
O=C(O)c1ccccc1-c1c2cc(Br)c(=O)cc-2oc2[c]([Hg])c(O)c(Br)cc12	Menin MLL FP TR inconclusive, Menin-MLL FL inh inconclusive, MLL CXXC-DNA inh inconclusive (no result: TSG101-PTAP inh, Chronic BCR inh, B2AR arrestin) | MLL CXXC FP-Fl 0.762µM | MLL CXXC FP-TR inactive | MLL CXXC TRF 23.2µM
